Results filed as inconclusive are left out. The source made the active and inactive calls. Unless noted, calls come from the whole dose curve.

Assay [1] is described as follows: Nuclear factor erythroid 2-related factor 2/antioxidant responsive element (Nrf2/ARE) small molecule agonists: luciferase reporter gene qHTS assay in human keratinocytes (AID 1919969). Note: nearly all actives have a fitted effect of over 35% in size. Note: potency is the fitted concentration of half-maximal effect.
Assay [2] deals with Gonadotropin-releasing hormone receptor (Homo sapiens) (UniProt P30968). The experiment in a line: Human gonadotropin-releasing hormone receptor (GnRHR) small molecule agonists, calcium flux assay in GnRHR-HEK293 cells (AID 1920063). Note: nearly all actives have a fitted effect of over 35% in size. Summed up:
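Compounds dissolved in DMSO are pin-transferred onto dye-loaded GnRHR-HEK293 cells, which were seeded 18 h before at 37 C/5% CO2. Calcium signal is read as fluorescence intensity at 1 s intervals for 3 min.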
(In general: Calcium assays in cells follow changes in intracellular calcium, usually with a dye or a luminescent sensor.)

The target in assay [3] is KiSS-1 receptor (Homo sapiens) (UniProt Q969F8). Nature of the assay: Human kisspeptin (KISS1R) small molecule agonists, calcium flux assay in KISS1R-HEK293 cells (AID 1920064; active = well fitted activation curve with a large enough effect in the repeat runs). Summed up:
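Cell line: HEK293, stable human KISS1R. Dye loading 1 h at 37 C after 18 h culture. Read: kinetic fluorescence, 480/540 nm, 3 min at 1 s intervals.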

Assay [4] is described as follows: G protein-coupled receptor (GPCR) small molecule agonists, calcium flux assay: HEK293 wild type cell line counter screen (AID 1920065). Summed up: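 Tox21 10K compounds, 15 concentrations each in triplicate, pin-transferred in DMSO onto dye-loaded cells; kinetic read at 480/540 nm for 3 min, 1 s intervals.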
A short description of assay [5]: p53 small molecule agonists, cell-based qHTS assay with human liver microsomes (AID 1963577).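 Note: p53 response element beta-lactamase reporter cells with liver microsomes plus NADPH.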 Put shortly: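 Reporter activation was measured by LiveBLAzer fluorescence intensity in p53RE-bla cells, which had been exposed to compounds for 16 h at 37 C alongside 0.5 mg/mL human liver microsomes and 0.5 mg/mL NADPH (final concentrations).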
In general terms: qHTS replaces the single test concentration by a dilution series.

The nature of assay [6]: p53 small molecule agonists, cell-based qHTS assay with rat liver microsomes (AID 1963578). Summed up: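 Compound in DMSO added to p53RE-bla cells 5 h post-plating; rat microsomes/NADPH 0.5 mg/mL final; 16 h, 37 C; LiveBLAzer 2 h RT.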
Assay [7] can be described thus: p53 small molecule agonists, cell-based qHTS assay with human liver microsomes: qHTS cell viability counter screen (AID 1963579). Note: nearly all actives have a fitted effect of over 45% in size. Summed up: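 HLM-supplemented (0.5 mg/mL final) and NADPH-supplemented (0.5 mg/mL final) p53RE-bla cultures, 4,000 cells per well, were dosed with compounds in DMSO for 16 h at 37 C; luminescent ATP detection (CellTiter-Glo, 30 min, room temperature) quantified surviving cells.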

Assay [8] can be described thus: p53 small molecule agonists, cell-based qHTS assay with rat liver microsomes: qHTS cell viability counter screen (AID 1963580). Note: nearly all actives have a fitted effect of over 45% in size. Put shortly: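 Counter screen for cytotoxicity under metabolic activation: rat liver microsomes and NADPH, 0.5 mg/mL final each, added with compounds to p53RE-bla HCT-116 cells; 16 h at 37 C, then ATP luminescence read.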
Assay [9] is described as follows: p53 small molecule agonists, cell-based qHTS assay: qHTS cell viability counter screen (AID 1963581). Note: nearly all actives have a fitted effect of over 45% in size. Put shortly: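 ATP content measured by luminescence in HCT-116 p53RE-bla cells treated 16 h at 37 C, same wells as the reporter screen.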
The nature of assay [10]: p53 small molecule agonists, cell-based qHTS assay (AID 1963582; active = well fitted activation curve with a large enough effect in the signal ratio in the repeat runs, not every such curve was filed as active; the % refers to the signal ratio). Summed up: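 16 h compound exposure (37 C) of p53 response element–bla cells, preceded by 5 h recovery at 37 C/5% CO2; read-out via LiveBLAzer B/G FRET substrate, 2 h RT, fluorescence intensity.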
Assay [11] deals with 5-hydroxytryptamine receptor 2A (Homo sapiens) (UniProt P28223). Nature of the assay: 5-hydroxytryptamine receptor 2A (HTR2A) small molecule antagonists, cell-based qHTS assay (AID 1963586). Note: nearly all actives have a fitted effect of over 45% in size. Note: potency is the fitted concentration of half-maximal effect. Summed up: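 CHO cells stably expressing human HTR2A were plated for 18 h at 37 C, then loaded with calcium dye for 1 h. Compounds were preincubated 5 min at room temperature before DOI (4 nM solution) was added. Kinetic fluorescence was read for 3 min.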

The target is the same in assay [12]. The experiment in a line: 5-hydroxytryptamine receptor 2A (HTR2A) small molecule agonists, cell-based qHTS assay (AID 1963587). Note: nearly all actives have a fitted effect of over 30% in size. Summed up:
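HTR2A-CHO cells, plated 18 h at 37 C/5% CO2, dye-loaded 1 h at 37 C; compounds in DMSO added by pin tool (agonist mode). Intracellular calcium flux read as kinetic fluorescence on FDSS over 2 min at 1 s intervals.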

The target of assay [13] is Muscarinic acetylcholine receptor M1 (Homo sapiens) (UniProt P11229). Nature of the assay: Cholinergic receptor muscarinic 1 (CHRM1) small molecule agonists, cell-based qHTS assay (AID 1963589). Note: nearly all actives have a fitted effect of over 35% in size. Put shortly:
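Homogeneous fluorescence calcium flux, agonist mode. Human M1-expressing CHO cells; compound dosed at 15 concentrations, three independent runs; signal sampled every 1 sec.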

Assay [14] can be described thus: cAMP Responsive Elements (CRE) small molecule agonists, cell-based qHTS assay (AID 1963590). Summed up: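 HEK 293T cells stably bearing CRE-bla were plated at 2,000 cells per well and rested 18 h. Compounds, positive controls or DMSO were added for 3 h at 37 C. LiveBLAzer B/G substrate was then loaded for 2 h at room temperature.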
Assay [15] can be described thus: cAMP Responsive Elements (CRE) small molecule antagonists, cell-based qHTS assay (AID 1963591; active = well fitted inhibition curve with a large enough effect in the signal ratio in the repeat runs, not every such curve was filed as active; the % refers to the signal ratio). Summed up:
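First, CRE-bla HEK293T cells settled 18 h at 37 C. Next, compound and 0.25 uM final NKH477 were applied for 3 h. Last, LiveBLAzer B/G substrate was loaded for 2 h at room temperature.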

Assay [16] addresses Beta-2 adrenergic receptor (Homo sapiens) (UniProt P07550). Nature of the assay: Adrenergic beta2 receptor (ADRB2) small molecule antagonists, cell-based qHTS assay (AID 1963592). Note: series mostly up to about 92 µM; nearly all actives have a fitted effect of over 50% in size. Put shortly:
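Assay format: CHO-ADRB2 cells, 18-20hr seeding at 37C/5% CO2, then compound plus 1nM isoproterenol agonist mix for 0.5hr RT. Homogeneous time-resolved fluorescence cAMP detection after 1hr, expressed as 665/615 nm ratio.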

Assay [17] has the same target. Nature of the assay: Adrenergic beta2 receptor (ADRB2) small molecule agonists, cell-based qHTS assay (AID 1963593).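 Note: CHO cells stably overexpressing human ADRB2.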 Put shortly:
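CHO cells stably over-expressing ADRB2 were plated overnight at 37C, then dosed with compounds plus a stimulation mix containing 100uM IBMX and 25uM Ro-20-1724 for 0.5hr at room temperature. cAMP was measured by HTRF competition, 1hr.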

The target in assay [18] is D(2) dopamine receptor (Homo sapiens) (UniProt P14416). The experiment in a line: Dopamine D2 receptor (DRD2) small molecule agonists, cell-based qHTS assay (AID 1963594). Note: nearly all actives have a fitted effect of over 35% in size. Put shortly: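 HEK293 cells stably expressing DRD2 were cultured 24 h at 37 C, then given Ro20-1724 (0.1 mM final) and compounds for 10 min at room temperature. NKH477 (200nM) was then added for 30 min. cAMP was read by HTRF.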

Assay [19] has the same target. Nature of the assay: Dopamine D2 receptor (DRD2) small molecule antagonists, cell-based qHTS assay (AID 1963595; active = well fitted inhibition curve with a large enough effect in the signal ratio in the repeat runs, with a control signal flat; the % refers to the signal ratio; note: potency is the fitted concentration of half-maximal effect). Put shortly: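 Cells were plated and grown for 24 h at 37 °C. Ro20-1724 (0.1 mM final) went in first, then compound for 10 min. NKH477 (200 nM) with quinpirole (12 nM) followed for 30 min at RT, then HTRF detection reagents for 1 h.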
Assay [20] addresses Muscarinic acetylcholine receptor M1 (Homo sapiens) (UniProt P11229). The experiment in a line: Cholinergic receptor muscarinic 1 (CHRM1) small molecule antagonists, cell-based qHTS assay (AID 1963588). Note: nearly all actives have a fitted effect of over 40% in size. Put shortly: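 Compounds were tested at 15 concentrations in three independent runs. Dye-loaded CHRM1-CHO cells were exposed 5 min at room temperature before stimulation by acetylcholine added at 50nM. Intracellular calcium was read kinetically on FDSS for 3 min.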

Sequence of Beta-2 adrenergic receptor (Homo sapiens) (P07550 whole entry, looked up): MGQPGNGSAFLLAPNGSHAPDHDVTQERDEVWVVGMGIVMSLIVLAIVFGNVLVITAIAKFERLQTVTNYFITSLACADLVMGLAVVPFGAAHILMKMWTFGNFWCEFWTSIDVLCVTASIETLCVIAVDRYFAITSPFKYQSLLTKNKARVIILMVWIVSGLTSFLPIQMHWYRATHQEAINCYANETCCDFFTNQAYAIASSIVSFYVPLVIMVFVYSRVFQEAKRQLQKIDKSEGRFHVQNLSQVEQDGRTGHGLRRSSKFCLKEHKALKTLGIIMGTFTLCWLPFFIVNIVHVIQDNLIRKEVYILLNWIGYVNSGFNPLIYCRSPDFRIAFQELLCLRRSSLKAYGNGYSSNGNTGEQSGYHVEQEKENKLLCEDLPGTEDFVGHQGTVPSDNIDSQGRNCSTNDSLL
Sequence of Muscarinic acetylcholine receptor M1 (Homo sapiens) (P11229 whole entry, looked up): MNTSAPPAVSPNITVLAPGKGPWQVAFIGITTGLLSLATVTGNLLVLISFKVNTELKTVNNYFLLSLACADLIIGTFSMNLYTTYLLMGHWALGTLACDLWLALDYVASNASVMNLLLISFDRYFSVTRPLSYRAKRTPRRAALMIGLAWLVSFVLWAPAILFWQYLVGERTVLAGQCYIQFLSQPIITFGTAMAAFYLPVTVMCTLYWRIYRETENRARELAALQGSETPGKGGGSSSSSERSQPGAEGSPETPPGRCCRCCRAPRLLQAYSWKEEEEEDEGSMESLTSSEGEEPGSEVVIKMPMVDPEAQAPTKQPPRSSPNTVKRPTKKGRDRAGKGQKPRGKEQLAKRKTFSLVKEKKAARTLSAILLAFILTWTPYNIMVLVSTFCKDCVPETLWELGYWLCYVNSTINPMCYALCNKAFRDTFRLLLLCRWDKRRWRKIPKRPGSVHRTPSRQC
Sequence of Gonadotropin-releasing hormone receptor (Homo sapiens) (P30968 whole entry, looked up): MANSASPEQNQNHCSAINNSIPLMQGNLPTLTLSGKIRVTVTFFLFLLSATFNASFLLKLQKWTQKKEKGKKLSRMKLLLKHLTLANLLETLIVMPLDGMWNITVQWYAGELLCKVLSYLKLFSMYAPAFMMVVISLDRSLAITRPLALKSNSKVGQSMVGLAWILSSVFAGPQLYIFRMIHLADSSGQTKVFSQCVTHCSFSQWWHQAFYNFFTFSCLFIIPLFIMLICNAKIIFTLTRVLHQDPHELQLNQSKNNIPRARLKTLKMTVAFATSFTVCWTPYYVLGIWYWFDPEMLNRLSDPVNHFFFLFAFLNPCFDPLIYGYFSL
Sequence of KiSS-1 receptor (Homo sapiens) (Q969F8 whole entry, looked up): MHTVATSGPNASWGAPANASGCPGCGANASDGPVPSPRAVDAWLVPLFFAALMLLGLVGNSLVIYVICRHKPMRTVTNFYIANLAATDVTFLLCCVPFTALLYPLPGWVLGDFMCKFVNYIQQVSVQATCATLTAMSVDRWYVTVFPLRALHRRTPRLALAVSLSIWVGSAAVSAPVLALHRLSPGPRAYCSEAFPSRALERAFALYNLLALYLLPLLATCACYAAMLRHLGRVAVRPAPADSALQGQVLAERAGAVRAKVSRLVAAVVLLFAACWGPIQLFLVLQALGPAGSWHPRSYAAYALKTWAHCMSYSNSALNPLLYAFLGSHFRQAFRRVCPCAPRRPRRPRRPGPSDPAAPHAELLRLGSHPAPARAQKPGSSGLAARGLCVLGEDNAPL
Sequence of 5-hydroxytryptamine receptor 2A (Homo sapiens) (P28223 whole entry, looked up): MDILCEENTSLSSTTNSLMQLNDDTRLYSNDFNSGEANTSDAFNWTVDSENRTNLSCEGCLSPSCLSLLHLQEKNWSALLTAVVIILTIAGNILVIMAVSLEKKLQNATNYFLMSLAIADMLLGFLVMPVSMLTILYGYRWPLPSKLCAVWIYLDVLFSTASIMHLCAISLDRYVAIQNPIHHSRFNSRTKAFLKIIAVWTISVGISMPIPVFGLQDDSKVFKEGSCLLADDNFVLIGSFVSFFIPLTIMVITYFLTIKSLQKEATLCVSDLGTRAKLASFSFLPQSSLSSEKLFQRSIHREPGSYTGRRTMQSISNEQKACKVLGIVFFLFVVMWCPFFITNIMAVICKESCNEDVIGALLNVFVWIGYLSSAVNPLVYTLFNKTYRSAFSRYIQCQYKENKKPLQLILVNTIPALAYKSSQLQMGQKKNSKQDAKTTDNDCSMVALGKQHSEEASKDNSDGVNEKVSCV
Sequence of D(2) dopamine receptor (Homo sapiens) (P14416 whole entry, looked up): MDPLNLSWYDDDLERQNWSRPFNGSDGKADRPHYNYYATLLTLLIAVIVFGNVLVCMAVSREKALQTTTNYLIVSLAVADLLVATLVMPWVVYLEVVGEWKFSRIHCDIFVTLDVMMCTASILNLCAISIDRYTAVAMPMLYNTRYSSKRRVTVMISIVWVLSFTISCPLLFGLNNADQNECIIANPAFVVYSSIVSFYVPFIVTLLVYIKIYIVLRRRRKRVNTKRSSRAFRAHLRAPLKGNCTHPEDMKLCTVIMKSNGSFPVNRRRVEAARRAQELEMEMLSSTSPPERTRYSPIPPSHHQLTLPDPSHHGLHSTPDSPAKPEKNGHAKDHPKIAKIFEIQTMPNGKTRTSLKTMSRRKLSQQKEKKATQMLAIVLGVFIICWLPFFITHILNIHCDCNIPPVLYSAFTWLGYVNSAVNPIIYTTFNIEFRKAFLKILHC

As for `CCCN(CCCl)c1c([N+](=O)[O-])cc(C(F)(F)F)cc1[N+](=O)[O-]`, the Potency entry in assay [1], in [2], in [3], in [4], in [5] and in assay [6] was “inactive” throughout. Moreover, the Potency entry in assay [7], in assay [8], in assay [9], in assay [10], in [11] and in assay [12] was “inactive” throughout. Besides, the Potency entry in assay [13], in assay [14], in assay [15], in assay [16], in assay [17] and in [18] was “inactive” each time.

For the molecule `ClC1=C(Cl)[C@]2(Cl)[C@H]3[C@H]([C@H]4C=C[C@H]3C4)[C@@]1(Cl)C2(Cl)Cl`, the Potency in assay [1] was 19.3 µM (active). Also, the Potency result in assay [2], in assay [3], in assay [4], in assay [5], in [6] and in [7] was “inactive” throughout. Also, the Potency entry in assay [8], in [9], in assay [10], in assay [11], in assay [12] and in [13] was “inactive” throughout. Further, the Potency entry in assay [15], in assay [16], in [18] and in [19] was “inactive” throughout.

`Cc1cc(SCc2sc(-c3ccc(C(F)(F)F)c(F)c3)nc2C)ccc1OCC(=O)O`: the Potency in assay [1] was 61.1 µM (active); in assay [11] it was 42.1 µM (active). In addition, the Potency entry in assay [2], in assay [3], in assay [4], in assay [5], in [6] and in [7] was “inactive” in each case. The Potency result in assay [9], in assay [16], in assay [18] and in assay [19] was “inactive” throughout.

Consider `O=C(c1ccccc1)C(Cl)Cl`, for which the Potency in assay [1] was 27.3 µM (active). The Potency result in [2], in [3], in assay [4], in assay [5], in [6] and in assay [7] was “inactive” throughout. For the same molecule, the Potency result in [9], in assay [11], in assay [12], in [20], in [13] and in [14] was “inactive” in each case. In addition, the Potency entry in assay [16], in [18] and in assay [19] was “inactive” each time.

On to `CCN[C@H](C)Cc1cccc(C(F)(F)F)c1`, for which the Potency entry in [1], in assay [2], in assay [3], in assay [4], in assay [7] and in assay [8] was “inactive” each time. For the same molecule, the Potency result in assay [9] was “inactive”.

Consider `Nc1ccc(Cc2ccc(N)c(Cl)c2)cc1Cl`, for which the Potency result in assay [1], in assay [2], in assay [3], in [4], in assay [5] and in [6] was “inactive” throughout. Further, the Potency result in assay [9], in [10], in assay [20], in [13], in [14] and in [18] was “inactive” throughout. Besides, in assay [19], the Potency result is “inactive”.

For `CCC(C)(C)C(=O)OC1=C(c2ccc(Cl)cc2Cl)C(=O)OC12CCCCC2`, the Potency in assay [1] was 9.69 µM (active). Besides, the Potency entry in [2], in assay [3], in assay [4], in assay [6], in [7] and in [8] was “inactive” each time. For the same molecule, the Potency entry in assay [10], in assay [11], in assay [12], in assay [20], in [16] and in assay [17] was “inactive” in each case. Further, the Potency result in assay [19] was “inactive”.

In the case of `CN1C[C@H](CNC(=O)OCc2ccccc2)C[C@@H]2c3cccc4c3c(cn4C)C[C@H]21`, the Potency result in assay [1], in [2], in assay [3], in assay [4], in assay [6] and in [7] was “inactive” each time. The Potency entry in [8], in assay [9], in [10], in [14] and in assay [18] was “inactive” each time. For the same molecule, in assay [19], the Potency was 10.6 µM (active).

On to `C[C@H]1CCC[C@H](O)CCCCCc2cc(O)cc(O)c2C(=O)O1`, for which the Potency entry in assay [1], in assay [2], in assay [3], in assay [4], in assay [6] and in assay [7] was “inactive” throughout. The Potency result in assay [8], in [9], in assay [20], in assay [13], in assay [15] and in assay [18] was “inactive” each time. The Potency result in [19] is “inactive”.

The values above are taken from PubChem BioAssay (Tox21).
